Shown are actives, neighbours in structure and some others; about 7.7% of the full set was active somewhere.
HCMV inh – qHTS Assay for inhibitors of the human cytomegalovirus (HCMV); HFF cells, HCMV-luciferase reporter, 72 h; active compounds read low; activity change, negative = inhibition, % at 57.5 µM; 4.5% of 410,000 active; in the data active = activity change below about -60%; inconclusive = no clear call, values can overlap the other calls; inactive = above about -39%
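Human foreskin fibroblasts infected with luciferase-reporter HCMV at MOI 1 PFU/cell, compounds at two doses. Luciferase measured 72 h post infection; normalized to buffer-only basal and Salinomycin (10uM) controls.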
RE007 growth inh – qHTS Assay for Inhibitors of the HIV-1 protein Vpr; S. pombe RE007 Vpr strain, BacTiter-Glo ATP luminescence, 24 h; Potency, µM (series often up to 92.2 µM), for the others: top-dose activity change, negative = less growth, usual class: inhibitors; 0.21% of 360,000 active; AID 651644, 2012; active = well fitted falling curve with a large enough effect; inconclusive = small, poorly fitted or top-dose-only effect; inactive = no such curve, though single readings can be large or run the other way; also: potency is read from the fitted curve at half-maximal effect; nearly all actives have a fitted effect of over 50% in size
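Fission yeast RE007 carrying one integrated HIV-1 vpr copy, seeded at OD 0.01 in PMG+AL medium with 23 nL pinned compound. Grown 24 h at 30 degrees; viability read by BacTiter-Glo luminescence after 5 min.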
Sm TGR block – qHTS Assay for the Inhibitors of Schistosoma Mansoni Peroxiredoxins. Potency, µM (series often up to 114 µM), inactives show top-dose activity change, negative = inhibition, usual class: inhibitors. Schistosoma mansoni thioredoxin glutathione reductase (TGR), Q962Y6. 3% of 360,000 active. purified TGR, DTNB reduction, TNB absorbance 405 nm; also: potency is read from the fitted curve at half-maximal effect; nearly all actives have a fitted effect of over 60% in size
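First, TGR (20 nM dispensed) and NADPH were mixed with compound. Second, a 15 min room-temperature incubation followed. Third, further NADPH and then DTNB were added to start the reaction. Finally, TNB absorbance was monitored kinetically.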
Giardia FBPA inh – qHTS Assay for Inhibitors of Fructose-1,6-bisphosphate Aldolase from Giardia Lamblia | purified Giardia FBPA | A8B2U2 | Potency, µM (titrated, usually from 59.6 µM), inactives show at the top dose activity, negative = inhibition, most hits filed as inhibitors | 0.71% of 290,000 active; also: potency is read from the fitted curve at half-maximal effect; nearly all actives have a fitted effect of over 55% in size
Target sequence (A8B2U2 whole entry, looked up): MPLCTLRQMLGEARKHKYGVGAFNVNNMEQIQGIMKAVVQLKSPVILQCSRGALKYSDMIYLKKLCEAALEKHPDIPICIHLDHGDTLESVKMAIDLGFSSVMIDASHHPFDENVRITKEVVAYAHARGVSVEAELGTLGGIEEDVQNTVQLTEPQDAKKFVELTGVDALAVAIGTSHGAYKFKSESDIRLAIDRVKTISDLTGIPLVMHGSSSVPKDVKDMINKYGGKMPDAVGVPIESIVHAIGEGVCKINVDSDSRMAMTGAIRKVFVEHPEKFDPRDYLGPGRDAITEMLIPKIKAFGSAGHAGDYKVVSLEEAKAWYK
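Giardia FBPA (40 nM reagent) was preincubated 10 min at RT with compound (up to 57.5 uM final), then substrate plus GAPDH/TPI/NAD/arsenate coupling system with diaphorase/resazurin was added; resorufin fluorescence (525/598 nm) was read after 20 min.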
Tb PYK inh – qHTS of Trypanosoma Brucei Inhibitors. Potency, µM (titrated, usually from 76.8 µM), inactives show top-dose activity, negative = inhibition, hits mostly inhibitors. 0.12% of 410,000 active. TbPYK enzyme, Kinase-Glo Plus ATP luminescence, 45 min; also: potency is read from the fitted curve at half-maximal effect; nearly all actives have a fitted effect of over 50% in size
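Luminescent Kinase-Glo Plus end-point after 45 min room-temperature reaction of T. brucei pyruvate kinase started with 130 uM ADP (final). Buffer TEA 50 mM pH 7.2 with KCl, MgCl2, BSA, Tween-20; titration-based qHTS with fitted concentration-effect curves.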
FMDV inh – High Throughput Screening for Foot and Mouth Disease Virus Antivirals; FMDV antiviral cell-based qHTS; Potency, µM (series often up to 57.9 µM), for the others: top-dose activity change, negative = inhibition, most hits filed as inhibitors; 1.2% of 410,000 active; calls by dose curve; tested in HEK293T cells; also: read-out not given here; potency is read from the fitted curve at half-maximal effect; nearly all actives have a fitted effect of over 45% in size
* = called active by the depositor. Unless noted, calls follow the shape of the dose curve; as a rule, active = well fitted curve in the direction sought with a large enough effect; inconclusive = small, poorly fitted or top-dose-only effect, or another doubt; inactive = no such curve, though single readings can be large; an effect the other way counts as inactive or inconclusive. % is scaled to controls: 0 for no effect and ±100 for the full control effect.

How did COCCCNC(=O)C1CCN(C(=O)c2cnn(-c3ccccc3)c2-n2cccc2)CC1 do in these assays?
HCMV inh: 0.1; Sm TGR block: 10.7%; Tb PYK inh: -5.2%; FMDV inh: -14.9%

Results for COc1cc(CN2CCCC(n3cc(C(=O)N4CCCCC4)nn3)C2)cc(OC)c1 (centres undefined) ?
FMDV inh: -11.0%

Results for COC(=O)CN1C(=O)C(O)(CC(=O)c2ccc(Br)cc2)c2ccccc21 (centres undefined) ?
HCMV inh: -62.3*; RE007 growth inh: -1.1%; Sm TGR block: -16.5%; Giardia FBPA inh: 0.6%; Tb PYK inh: -4.4%; FMDV inh: -12.3%

How did CN(Cc1cccs1)c1nc(-c2cccnc2)nc2ccccc12 do in these assays?
HCMV inh: -23.0; RE007 growth inh: -1.0%; Sm TGR block: -4.5%; Giardia FBPA inh: 8.5%; Tb PYK inh: 0.2%; FMDV inh: 31.6µM*

What do the screens show for `CCOc1ccc(N2C(=O)CC(Sc3n[nH]c(-c4ccccc4)n3)C2=O)cc1` (centres undefined)?
HCMV inh: -37.4; RE007 growth inh: inconclusive; Sm TGR block: 0.631µM*; Giardia FBPA inh: -23.9%; Tb PYK inh: -29.2%; FMDV inh: 7.8%

What do the screens show for `O=S(=O)(c1ccccc1C(F)(F)F)N1CCN(CC(O)COc2ccccc2F)CC1` (centres undefined)?
HCMV inh: 48.0; RE007 growth inh: -12.4%; Sm TGR block: -14.6%; Giardia FBPA inh: inconclusive; Tb PYK inh: -4.5%; FMDV inh: -10.5%

Results for COc1cccc(NC(=O)CN2C(=O)C(c3ccc(C)cc3)=NC23CCCCCC3)c1 ?
HCMV inh: inconclusive; RE007 growth inh: 15.2%; Sm TGR block: 5.3%; Giardia FBPA inh: -10.9%; Tb PYK inh: -9.3%; FMDV inh: inconclusive

Results for Cc1c(C(=O)NCCN(C)C)oc2c1-c1nn(Cc3cccc(Cl)c3)cc1CC2 ?
HCMV inh: -68.4*; Sm TGR block: 1.6%; Tb PYK inh: -2.6%; FMDV inh: -14.5%

What do the screens show for `Oc1cccc2ccc(/C=C/c3ccccc3Br)nc12`?
HCMV inh: -87.0*; RE007 growth inh: -14.5%; Sm TGR block: -10.3%; Giardia FBPA inh: 29.3%; Tb PYK inh: -5.9%; FMDV inh: 12.3%

Results for Cc1ccc(C(=O)N2c3nc(-c4ccco4)nn3C3(CCCCC3)[C@@H]3CCCC[C@@H]32)cc1 ?
HCMV inh: -37.9; Sm TGR block: 11.2µM*; Tb PYK inh: 3.4%; FMDV inh: -28.5%

What do the screens show for `CCCc1nc(SCC(=O)c2ccc(OC)cc2)c2ccccc2n1`?
HCMV inh: -83.0*; RE007 growth inh: -7.6%; Sm TGR block: 4.6%; Giardia FBPA inh: -8.4%; Tb PYK inh: -5.6%; FMDV inh: inconclusive

How did Cc1ccc(NC(=O)Cn2c(=O)n(Cc3ccc4c(c3)OCO4)c(=O)c3ccc(C(=O)NC4CCCCC4)cc32)cc1 do in these assays?
HCMV inh: 19.4; Sm TGR block: 8.1%; Tb PYK inh: -1.6%; FMDV inh: -9.8%

How did CCOC(=O)c1c(C)n(-c2ccccc2)c2ccc(OC(=O)c3ccc(OCC)c(OCC)c3)cc12 do in these assays?
HCMV inh: -2.6; Sm TGR block: 6.8%; Tb PYK inh: 0.5%; FMDV inh: 0.0%

What do the screens show for `Cc1ccc(N2CC(NC(=O)c3cc4ccccc4o3)CC2=O)cc1` (centres undefined)?
HCMV inh: 41.3; Sm TGR block: 5.4%; Tb PYK inh: 0.9%; FMDV inh: -12.0%

Results for CCOC(=O)COn1c(=O)c(-c2ccco2)[n+]([O-])c2ccccc21 ?
HCMV inh: 11.5; RE007 growth inh: 6.7%; Sm TGR block: 0.0%; Giardia FBPA inh: -26.0%; Tb PYK inh: 0.5%; FMDV inh: 2.9%

How did C[C@@H](C(=O)OCC(=O)NCCc1ccc(S(N)(=O)=O)cc1)N1C(=O)C2CCCCC2C1=O (some centres undefined) do in these assays?
HCMV inh: -79.9*; RE007 growth inh: 14.5%; Sm TGR block: 15.5%; Giardia FBPA inh: -1.4%; Tb PYK inh: 3.2%; FMDV inh: -3.1%

Results for CCN(CC)CCCNC1=C(Cl)C(=O)c2ccccc2C1=O ?
HCMV inh: -93.9*; RE007 growth inh: inconclusive; Sm TGR block: 35.5µM*; Giardia FBPA inh: 17.9%; Tb PYK inh: -6.4%; FMDV inh: 28.2µM*

Results for CCC(C)NC(=O)CS(=O)Cc1nc(-c2cccc(C)c2)oc1C (centres undefined) ?
HCMV inh: -11.6; RE007 growth inh: -9.2%; Sm TGR block: 25.1µM*; Giardia FBPA inh: 0.6%; Tb PYK inh: -9.0%; FMDV inh: -3.8%

What do the screens show for `Cc1ccc(NC(=O)C(=O)NCC2OCCc3ccccc32)cc1` (centres undefined)?
HCMV inh: -17.5; RE007 growth inh: -7.3%; Sm TGR block: 6.5%; Giardia FBPA inh: 1.4%; Tb PYK inh: -0.3%; FMDV inh: 30.3%

Results for C=CCOc1ccc(C2NC(=S)NC(c3ccccc3)=C2C(C)=O)cc1OC (centres undefined) ?
HCMV inh: -14.1; RE007 growth inh: 11.2%; Sm TGR block: -16.4%; Giardia FBPA inh: 3.9%; Tb PYK inh: -0.5%; FMDV inh: 0.0%

What do the screens show for `Cc1nc2c(c(=O)n1CCC1=CCCCC1)c1nc3ccccc3nc1n2/N=C/c1ccco1`?
HCMV inh: -6.9; RE007 growth inh: -10.2%; Sm TGR block: 11.2µM*; Giardia FBPA inh: -17.0%; Tb PYK inh: -5.1%; FMDV inh: -16.7%

Results for CCOc1ccc(NC(=O)CC2C(=O)N(c3ccccc3)C(=O)N2CCc2ccc(OC)cc2)cc1 (centres undefined) ?
HCMV inh: 14.7; Sm TGR block: 5.7%; Tb PYK inh: 0.3%; FMDV inh: 11.6%

Results for Cc1ccc([C@@H]2C[C@H]3[C@@H](CN2S(=O)(=O)c2ccc(Cl)cc2)C(=O)C[C@@H](c2cccc(Cl)c2)N3S(=O)(=O)c2ccc(C)cc2)cc1 ?
HCMV inh: -6.2; RE007 growth inh: 19.0%; Tb PYK inh: -2.0%; FMDV inh: 0.0%

How did COc1ccc(S(=O)(=O)N2CCCCCC2)cc1NC(=O)CC1OC(=O)c2ccccc21 (centres undefined) do in these assays?
HCMV inh: -28.2; RE007 growth inh: -20.1%; Sm TGR block: 39.8µM*; Tb PYK inh: -14.1%; FMDV inh: 7.5%

What do the screens show for `COc1cc(-c2noc(C)c2/C=C/c2ccc(N)cc2)cc(OC)c1OC`?
HCMV inh: -83.3*; RE007 growth inh: -2.9%; Sm TGR block: -9.5%; Giardia FBPA inh: 5.6%; Tb PYK inh: 0.0%; FMDV inh: -3.3%

Results for CCc1cc2cc(C)ccc2nc1SCC(=O)N1CCN(C(=O)c2ccco2)CC1 ?
HCMV inh: -32.6; RE007 growth inh: 1.2%; Sm TGR block: inconclusive; Giardia FBPA inh: 11.8%; Tb PYK inh: 1.2%; FMDV inh: -0.7%

Results for CCCCn1c(=N)n(CCCOc2ccc(F)cc2)c2ccccc21 ?
HCMV inh: -66.6*; Sm TGR block: 4.9%; Tb PYK inh: 16.9%; FMDV inh: inconclusive
